The list is not random: actives were taken first. Their share in the collection is about 7.8%.
Vaccinia Venus = vaccinia inhibition (Venus reporter). Vaccinia virus Venus reporter expression, fluorescence. Potency, µM (highest dose often 36.5 µM), actives largely listed as inhibitors. actives 0.46% (n = 330,000). AID 720580; calls by dose curve; tested in A549 cells; also: nearly all actives have a fitted effect of over 30% in size
MARV entry inh = blocks Marburg virus binding to or entry into cells; Marburg virus pseudotyped entry inhibition, cell reporter; Potency, µM (doses to about 37.8 µM), usual class: inhibitors; actives 1.8% (n = 300,000); AID 540276; calls by dose curve; tested in HEK293 cells
HCMV inh = blocks human cytomegalovirus replication; HFF cells, HCMV-luciferase reporter, 72 h; stronger effect = lower value; actives 4.5% (n = 410,000); AID 1259415; activity change, negative = inhibition, % at 57.5 µM; in the data active = activity change below about -60%; inconclusive = no clear call, values can overlap the other calls; inactive = above about -39%
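Inhibition of viral replication was scored as loss of reporter luminescence in HFFs infected with HCMV-luciferase (MOI 1 PFU/cell) for 72 h; compounds tested at 2 doses, normalized to buffer and Salinomycin controls.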
Vaccinia mCherry = inhibitors of vaccinia virus infection (mCherry reporter signal) | Vaccinia virus mCherry reporter infection, fluorescence | Potency, µM (highest dose often 36.5 µM), most hits filed as inhibitors | actives 0.63% (n = 310,000) | AID 720579; calls by dose curve; tested in A549 cells; also: nearly all actives have a fitted effect of over 35% in size
LASV entry inh = blocks Lassa virus binding to or entry into cells; Lassa virus pseudotype entry inhibition, cell reporter; Potency, µM (top dose mostly 37.9 µM), hits mostly inhibitors; actives 1.2% (n = 300,000); AID 540256; calls by dose curve; tested in HEK293 cells; also: nearly all actives have a fitted effect of over 50% in size
HCV inh = HCV inhibition. Huh7.5.1 HCVcc-Cre infection, luciferase reporter, 44 h. Potency, µM (titrated, usually from 41.8 µM), actives largely listed as inhibitors. actives 3.4% (n = 340,000). AID 651820
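1,000 cells/well; 4 h culture; + compound; + HCVcc-Cre (~0.5 moi); 44 h; luciferase substrate, RT 15 min; read 15 sec.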
G2M arrest HeLa = causes HeLa cells to arrest in G2/M phase | AID 2441 | HeLa cell cycle G2/M arrest, Hoechst DNA content imaging | shares compounds with MARV entry inh | actives 60% (n = 25) | Potency, µM, usual class: inhibitors
WI-38 tox = counter-screen for perinucleolar compartment inhibitors: WI-38 cytotoxicity; Potency, µM (top dose mostly 46.1 µM), actives largely listed as inhibitors; 120 tested, under 10 active; WI-38 normal lung fibroblasts, ATPLite luminescence ATP viability, 24 h; shares compounds with MARV entry inh
PNC inh conf = confirmation of perinucleolar compartment assembly inhibitors; PC3M PTB-GFP, PNC prevalence imaging, 16 h; Potency, µM (top dose mostly 46.1 µM), usual class: inhibitors; shares compounds with MARV entry inh; AID 2730; actives 50% (n = 120)
PC3M caspase = activates caspase 3/7 in PC3M cells in PNC counter-screen. shares compounds with MARV entry inh. 120 tested, under 10 active. activity change, positive = activation, % at 46.1 µM. PC3M-GFP caspase 3/7 activation, luminescence, 24 h
A number is an active result; – = inactive; ? = inconclusive; · = not tested or not shown; ! = a repeat was not active; [ ] = another dose, or the depositor's remark. Unless noted, calls follow the shape of the dose curve; as a rule, active = well fitted curve in the direction sought with a large enough effect; inconclusive = small, poorly fitted or top-dose-only effect, or another doubt; inactive = no such curve, though single readings can be large; an effect the other way counts as inactive or inconclusive.

SMILES	Vaccinia Venus	MARV entry inh	HCMV inh	Vaccinia mCherry	LASV entry inh	HCV inh	WI-38 tox	PNC inh conf	PC3M caspase	others
CCC(Sc1nc2nccnc2c(=O)n1Cc1ccc(Cl)cc1)C(=O)NC1CCCCC1 (stereo not given)	–	·	–	–	–	·	·	·	·
COc1ccc(C(=O)Nc2nc3c(s2)CCCC3)cc1S(=O)(=O)N1CCCc2ccccc21	–	?	-66	11µM	?	?	–	5µM	–
Cc1cccc(Cn2cnc3ccccc32)c1	–	?	–	–	–	–	·	·	·
O=C1c2cccc3c(N4CCCCC4)ccc(c23)C(=O)N1c1ccccn1	–	–	–	·	–	–	·	·	·
COc1ccc(NS(=O)(=O)c2cccc(NC(=O)CCC(=O)c3cccs3)c2)cc1	–	–	–	–	–	–	·	·	·
COC(=O)C1=C(C)N(C)C(=NCc2cc(OC)c(OC)c(OC)c2)NC1c1cccc(Cl)c1 (stereo not given)	·	·	–	·	·	·	·	·	·
COc1ccc(C2C=C(c3ccccc3)Nc3nc(NC(=O)c4cccc([N+](=O)[O-])c4)nn32)cc1 (stereo not given)	–	–	–	–	–	·	·	·	·
O=C(COC(=O)Cc1ccsc1)NCC1CCCCC1	–	–	–	–	–	–	–	–	–
CC12CCC(C(=O)NC(c3ccccc3)c3ccccc3)(OC1=O)C2(C)C (stereo not given)	·	–	–	·	?	–	–	–	–
Nc1cccc2nc3ccccc3cc12	?	·	·	–	·	–	–	?	?
COc1cc([C@@H]2c3cc4c(cc3[C@H](O)C3COC(=O)[C@@H]32)OCO4)cc(OC)c1OC (stereo not given in full)	·	?	·	·	?	·	·	·	·	G2M arrest HeLa=0.022
CC(C)(C)c1nc(SCC(=O)Nc2nc3c(s2)CCCC3)c2ccccc2n1	–	1µM	-61	?	1µM	?	–	7.1µM	–
CC(=O)Nc1ccc(S(=O)(=O)Oc2ccc3c(c2)C(C)=CC(C)(C)N3)cc1	·	?	·	·	0.82µM	?	–	5µM	–
CCOC(=O)c1noc2nc(C)n(CC(=O)Nc3ccc(Br)cc3C)c(=O)c12	–[7.34 µM]	·	–	–	–	·	·	·	·
Cc1ccc(-n2cc(-c3ccccc3)c3c(NN4CCOCC4)ncnc32)cc1	?	–	?	?	–	–	–	–	–
O=C(Cc1cccs1)Nc1nc2c(s1)CCCC2	·	0.58µM	-73	·	2.6µM	?	–	8.9µM	–
CN(C)c1nc(OCCNC(=O)COc2ccccc2Cl)nc(N(C)C)n1	·	–	–	·	–	?	–	?	–
COc1cccc(CNc2cccc3cccnc23)c1O	·	–	–	·	–	–	–	–	–
O=C1C(Nc2ccccc2)=C/C(=N/S(=O)(=O)c2cccs2)c2ccccc21	10µM	4.1µM	·	8.9µM	?	4µM	28µM	?	?
CCCCN(C(=O)Nc1ccc(Cl)cc1)C1CCN(C(C)=O)CC1	–	–	–	–	?	–	–	–	–
COc1ccc(CC(NC(C)=O)C(=O)NC2CCN(S(=O)(=O)c3ccc(NC(C)=O)cc3)CC2)cc1 (stereo not given)	–	?	–	–	–	–	·	·	·
CCOCCCNC(=O)c1cc2c(=O)n(CC)c3ccccc3c2s1	·	·	–	·	·	?	·	·	·
Cc1ccc(NC2=C/C(=N/S(=O)(=O)c3cccs3)c3ccccc3C2=O)cc1	?	4.6µM	-102	–	4.1µM	?	32µM	25µM	?
CC(=O)N1CCN(C(=O)c2cccc(S(=O)(=O)N3c4ccccc4CC3C)c2)CC1 (stereo not given)	–	–	–	–	–	–	·	·	·
Cc1cc(C)n2nc(-c3ccc(Cl)cc3)nc2n1	–	?	–	–	–	·	·	·	·
SMILES	Vaccinia Venus	MARV entry inh	HCMV inh	Vaccinia mCherry	LASV entry inh	HCV inh	WI-38 tox	PNC inh conf	PC3M caspase	others
O=C(N/N=C/c1c(O)ccc2ccccc12)c1cccc(C(F)(F)F)c1	?	2.6µM	-105	3.5µM	?	?	–	?	–
C=CCN=c1scc(-c2ccccc2)n1/N=C/c1ccccn1	–	2.8µM	-99	2.2µM	?	14µM	?	2µM	–
CCOC(=O)C1=C(C)NC(C)=C(C(=O)OCC)C1c1ccc(O)cc1	–	?	–	·	?	–	·	·	·
COc1cccc(CC(=O)Nc2cc(S(=O)(=O)N3CCCCC3)ccc2C)c1	·	·	–	·	·	?	·	·	·
COC(=O)Cc1ccc(NC(=S)N2CCN(c3ccccn3)CC2)cc1	·	·	–	·	·	–	·	·	·
Cc1cc(C(=O)Nc2c(C)nc3ccccn3c2=O)ccc1[N+](=O)[O-]	–	·	–	–	–	·	·	·	·
CCOC(=O)[C@]12CCCC=C1N(Cc1ccc3c(c1)OCO3)C(=O)[C@H](CC(=O)N1CCC(c3ccccc3)CC1)C2	?	·	–	–	·	·	·	·	·
CCN=c1scc(-c2ccccc2)n1/N=C/c1ccccn1	–	?	·	5.6µM	1.5µM	?	16µM	4µM	–
COc1cc(NC(=S)NC(=O)c2ccc(C(C)(C)C)cc2)ccc1NC(=O)c1cccs1	–	?	-97	?	1µM	?	–	4µM	–
Cc1ccc(S(=O)(=O)N(C)c2ccc(OCC(=O)Nc3nc4ccccc4s3)cc2)cc1	–	15µM	-80	?	?	?	–	?	–
CC(=O)Nc1ccc(NC(=O)c2ccc(NS(=O)(=O)c3cccc4cccnc34)cc2)cc1	–	?	–	–	–	–	·	·	·
CC(c1ccccc1)N1C(=O)c2ccc(C(=O)Nc3ccc(Br)cc3C(=O)O)cc2C1=O (stereo not given)	·	·	·	·	·	–	·	·	·
COc1ccc(CN2C(=O)C(CC(=O)NCCCCc3ccccc3)CC(C(=O)N3CCCCCC3)=C2C)cc1 (stereo not given)	·	·	–	·	·	·	·	·	·
COc1ccc(-c2c3c(nc4sc(C(=O)Nc5cc(C)on5)c(N)c24)CCC3)cc1	–	–	?	–	?	?	·	·	·
COc1ccc(-c2csc(NC(=O)c3ccc(OCC(=O)N4CCOCC4)c(OC)c3)n2)cc1	–	?	–	–	?	?	–	?	–
O=C(CSc1nncn2c1cc1sccc12)Nc1ccc(Br)cc1F	–	·	?	–	?	·	·	·	·
Cc1cccc(-n2c(SCC(=O)Nc3ncc(Cl)cc3Cl)nc3ccccc32)c1	–	1.2µM	-99	3.2µM	0.82µM	11µM	–	5µM	–
Nc1nc(N)c2nc(-c3ccccc3)c(N)nc2n1	?	2.8µM!	?	?	?	–[8.37 µM]	·	·	·	G2M arrest HeLa=10
COc1ccc(N(CC(=O)Nc2ccccc2F)S(=O)(=O)c2ccc(C)c([N+](=O)[O-])c2)cc1	–	?	?	?	?	?	·	·	·
COc1ccccc1CNc1nc(NCc2ccccc2F)c2sccc2n1	–	·	·	–	·	·	·	·	·
